Experimental data taken from PubChem BioAssay (NCATS).
Several values for one entry are separate records, joined by “and”; a condition that tells them apart may be missing. Equal values may be shown once. Inconclusive results are not listed. Entries that show only a call come without a potency. Some compounds were tested as several samples or in several runs, with calls that do not always agree. Activity calls are given as the source filed them. Calls come from the whole dose curve; as a rule, active = well fitted inhibition curve with a large enough effect; inconclusive = small, poorly fitted or top-dose-only effect; inactive = flat fitted curve, though single readings scatter.
Potency is the fitted concentration of half-maximal effect.

Assay: P-glycoprotein substrates identified in KB-8-5-11 adenocarcinoma cell line, qHTS therapeutic library screen (AID 1346987); note: nearly all actives have a fitted effect of over 65% in size
Settings: KB-8-5-11 (P-gp overexpressing) viability, CellTiter-Glo, 72 h; series mostly up to 44.5 µM
From the text: The ATP-binding cassette transporters P-glycoprotein (P-gp) is known to limit brain penetration of many chemotherapy drugs. […] As such, we developed a high-throughput screen (HTS) to identify substrates of P-gp from a series of chemical libraries including the National Center for Advancing Translational Sciences Pharmaceutical Collection NPC, 2,816 compounds), testing a total of 10,804 compounds, most of which have known mechanisms of action. We used the CellTiter-Glo viability assay to test library compounds against the parental KB-3-1 human cervical adenocarcinoma cell line and the colchicine-selected sub-line KB-8-5-11 that over-expresses P-gp. KB-8-5-11 cells were also tested in the presence of a P-gp inhibitor (tariquidar) to assess reversability of transporter-mediated resistance. Of the tested compounds, a total of 90 P-gp substrates were identified including 55 newly identified P-gp substrates. Substrates were confirmed using an orthogonal killing assay against HEK-293 cells transfected with P-gp. As exemplars, we confirmed that […] (cyclin-dependent kinase inhibitor); AT9283, (Janus kinase 2/3 inhibitor); ispinesib (kinesin spindle protein inhibitor); gedatolisib (PKI-587, phosphoinositide 3-kinase/mammalian target of rampamycin inhibitor); GSK-690693 (AKT inhibitor); and KW-2478 (heat shock protein 90 inhibitor) were substrates , and direct ATPase stimulation was assessed. ABCG2 was also found to confer high levels of resistance to AT9283, GSK-690693 and gedatolisib, while ispinesib, AT7519 and KW-2478 were weaker substrates.
The HeLa derivative cell line, KB-3-1, and its colchicine-selected, P-gp-overexpressing subline, KB-8-5-11 were maintained in DMEM with 10% FCS and Pen/Strep with glutamine at 37 degree C in 5% CO2. For KB-8-5-11 cells, colchicine was added to the medium at a concentration of 100 ng/mL. HEK-293 cells transfected with empty vector (pcDNA) or vector containing human ABCB1 (MDR-19) or ABCG2 (R-5) have been described previously (Robey, Lin, Qiu, Chan & Bates, 2011) and were maintained in EMEM supplemented with 10% FCS, Pen/Strep and glutamine with 2 mg/ml G418 to select for the expression of the transporter. Cultures were confirmed to be free of mycoplasma infection using the MycoAlert Mycoplasma Detection Kit (Lonza, Walkersville, MD). For the screen, assay medium was identical to culture medium except for KB-8-5-11 where colchicine was excluded from the medium.
All cell lines were plated into 1536-well plates at 500 cells/well in 5 uL media. Compounds were then pinned in dose-response using a 1536-head pin tool (Kalypsis, San Diego, CA) and plates were incubated at 37 degree C in 5% CO2 for an additional 72 h. CellTiter-Glo reagent (Promega) was dispensed into the wells, incubated for 5 min and luminescence was read on a ViewLux instrument (Perkin-Elmer). Cytotoxic compounds were defined as those that yielded a curve class of -1.1, -1.2, -2.1, -2.2, -2.3, or -2.4, a maximum response of >50% and an AC50 of < 10 uM. Cherry-picked hits from screening analysis were tested with both the KB pair of cell lines, and the pcDNA (empty vector control) and MDR-19 (P-gp overexpressing) pair were tested, in the absence and presence of tariquidar.
With COc1ccc2c(c1)c(CC(=O)OCC(=O)O)c(C)n2C(=O)c1ccc(Cl)cc1 the Potency was “inactive”. With CS(=O)(=O)c1ccc([C@@H](O)[C@@H](CO)NC(=O)C(Cl)Cl)cc1 the Potency was “inactive”. For CCOCC(O)COc1ccc(NC(=O)CC[S+](C)C)cc1 (stereo not given), the Potency was “inactive”. In the case of CC[C@H](C)C(=O)O[C@H]1C[C@@H](C)C=C2C=C[C@H](C)[C@H](CC[C@@H]3C[C@@H](O)CC(=O)O3)[C@H]21, the Potency is reported as 18.7 µM (active). With Cc1oc(=O)oc1CN1CCN(c2cc3c(cc2F)c(=O)c(C(=O)O)c2n3C(C)S2)CC1 (stereo not given) the Potency was “inactive”. With COc1cc2c(Nc3ccc(Br)cc3F)ncnc2cc1OCC1CCN(C)CC1 the Potency was “inactive”. For NC(=O)c1ccc2[nH]ccc2c1, the Potency was “inactive”. In the case of CCn1cc(C(=O)O)c(=O)c2cc(F)c(N3CCNCC3)cc21, the Potency is reported as “inactive”. With CCCCCCNC(=O)n1cc(F)c(=O)[nH]c1=O the Potency was 6.51 µM (active). For COc1ncnc(NS(=O)(=O)c2ccc(N)cc2)c1OC, the Potency was “inactive”. With CCC(=O)O[C@]1(C(=O)SCF)[C@H](C)C[C@H]2[C@@H]3C[C@H](F)C4=CC(=O)C=C[C@]4(C)[C@@]3(F)[C@@H](O)C[C@@]21C the Potency was “inactive”. For NC1(c2ccc(-c3nc4ccn5c(=O)[nH]nc5c4cc3-c3ccccc3)cc2)CCC1, the Potency was 11.6 µM (active). In the case of Cn1nnc2c(C(N)=O)ncn2c1=O, the Potency is reported as “inactive”. In the case of CCc1c2c(nc3ccc(OC(=O)N4CCC(N5CCCCC5)CC4)cc13)-c1cc3c(c(=O)n1C2)COC(=O)[C@]3(O)CC, the Potency is reported as “inactive”. For Cc1ncc([N+](=O)[O-])n1CCO, the Potency was “inactive”. With COC(c1ccccc1)(c1ccccc1)[C@H](Oc1nc(C)cc(C)n1)C(=O)O the Potency was “inactive”. For CN1CCCC(n2nc(Cc3ccc(Cl)cc3)c3ccccc3c2=O)CC1 (stereo not given), the Potency was “inactive”. In the case of CCCOc1ccc(C(=O)OCCN(CC)CC)cc1N, the Potency is reported as “inactive”. For CCCCS(=N)(=O)CCC(N)C(=O)O (stereo not given), the Potency was “inactive”. In the case of NNC(=O)c1ccncc1, the Potency is reported as “inactive”. For CC1=C(C(=O)O)N2C(=O)[C@@H](NC(=O)C(N)c3ccccc3)[C@H]2SC1 (stereo not given in full), the Potency was “inactive”. In the case of O=S(=O)(c1cccc2cnccc12)N1CCCNCC1, the Potency is reported as “inactive”. For NCCCC(O)(P(=O)(O)O)P(=O)(O)O, the Potency was “inactive”. With CCOC(=O)[C@H](CCc1ccccc1)N[C@H]1CCc2ccccc2N(CC(=O)O)C1=O the Potency was “inactive and 23.5 µM (active)”. With C[C@@H]1CN(c2c(F)c(N)c3c(=O)c(C(=O)O)cn(C4CC4)c3c2F)C[C@H](C)N1 the Potency was “inactive”. For COc1cc2nc(N3CCCN(C)CC3)nc(NC3CCN(Cc4ccccc4)CC3)c2cc1OC, the Potency was 9.35 µM (active). For Nc1nc(N)nc(-c2cc(Cl)ccc2Cl)n1, the Potency was “inactive”. With NC(=O)c1cccc(N)c1 the Potency was “inactive”. With CN(Cc1cc(Br)cc(Br)c1N)C1CCCCC1 the Potency was “inactive”. With O=c1cc(O)c(Cl)c[nH]1 the Potency was “inactive”. In the case of O=NN(CCCl)C(=O)NC1CCCCC1, the Potency is reported as “inactive”. With COc1cnc(NS(=O)(=O)c2ccc(N)cc2)nc1 the Potency was “inactive”. For CC(=O)Oc1ccccc1C(=O)Nc1ncc([N+](=O)[O-])s1, the Potency was “inactive and 13 µM (active)”. For CNC(=O)c1cc(Oc2ccc(NC(=O)Nc3ccc(Cl)c(C(F)(F)F)c3)cc2)ccn1, the Potency was 11.8 µM (active) and 8.2 µM (active) and 6.51 µM (active). For COc1ccc2cc3[n+](cc2c1OC)CCc1cc2c(cc1-3)OCO2, the Potency was “inactive”. In the case of OC(Cn1cncn1)(Cn1cncn1)c1ccc(F)cc1F, the Potency is reported as “inactive”. For COc1cc2ncnc(Nc3cccc(Cl)c3)c2cc1OC, the Potency was 8.33 µM (active) and 16.4 µM (active). With CCN(C)C(=O)Oc1cccc([C@H](C)N(C)C)c1 the Potency was “inactive”. In the case of CN1CCN(c2c(F)cc3c(=O)c(C(=O)O)cn(CCF)c3c2F)CC1, the Potency is reported as “inactive”. With CO[C@@]12[C@H](COC(N)=O)C3=C(C(=O)C(C)=C(N)C3=O)N1C[C@@H]1N[C@@H]12 the Potency was “inactive and 16.6 µM (active)”.
